Results reported in PubChem BioAssay (NCI).
This is part of a sample that, as a whole, favours compounds with a hit. Of some 83,000 tested, about 20% had one in any assay.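 Plates (96-well) were seeded with cells, treated with compound at one concentration, and incubated for 48 hours before percent growth was determined.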 Unmarked numbers belong to inactive results. Calls of active or inactive are those of the source. Rule for the calls: active = growth percent below 10; inactive = the rest.

Experiments:
Assay in all cases: NCI-60 one-dose screen, 48 h (100 = growth as untreated, 0 = no growth, -100 = all killed)
Details in all cases: 10 µM unless noted
HCT-15 colon = tested on: HCT-15 colon
HT29 colon = tested on: HT29 colon
SNB-75 CNS = tested on: SNB-75 CNS
SNB-19 CNS = tested on: SNB-19 CNS
U251 CNS = tested on: U251 CNS
PC-3 prostate = tested on: PC-3 prostate
SK-MEL-5 melanoma = tested on: SK-MEL-5 melanoma
UACC-62 melanoma = tested on: UACC-62 melanoma
LOX IMVI melanoma = tested on: LOX IMVI melanoma
SK-MEL-28 melanoma = tested on: SK-MEL-28 melanoma

SMILES | growth (HCT-15 colon) | growth (HT29 colon) | growth (SNB-75 CNS) | growth (SNB-19 CNS) | growth (U251 CNS) | growth (PC-3 prostate) | growth (SK-MEL-5 melanoma) | growth (UACC-62 melanoma) | growth (LOX IMVI melanoma) | growth (SK-MEL-28 melanoma)
O=C(O)COc1ccc([N+](=O)[O-])cc1Cl | 94.1% | 113% | 94.3% | 107% | 96.5% | 97.6% | 106% | 111% | 100% | 104%
O=C1C(Br)=CC2C1C1C3CCC3C2(Br)C12OCCO2 (stereo not given) | 19% | 8.84% (active) | 56.3% | 81% | 35.3% | 32% | 67.3% | 54.9% | 8.55% (active) | 55.7%
O=C(CCC(=O)N(CCO)CCO)N(CCO)CCO | 94.9% | 98.6% | 94% | 108% | 105% | 100% | 114% | 109% | 101% | 106%
O=C(N/N=C/c1coc2ccccc2c1=O)c1cc2oc(-c3ccccc3)cc2[nH]1 | 100% | 107% | 83.8% | 92.9% | 97.9% | 72.1% | 84% | 94.6% | 98.4% | 91.9%
Cc1ccc(C(=O)Nc2ccc(CN3CCN(C)CC3)c(C(F)(F)F)c2)cc1C#Cc1cnc(N)c2ccc(F)cc12 | -93.4% (active) | -85% (active) | -70.4% (active) | -99.1% (active) | -89.2% (active) | -82.7% (active) | -96% (active) | -83.9% (active) | -91.4% (active) | -96.2% (active)
CCC(C)CC(N)O (stereo not given) | 103% | 111% | 106% | 106% | 106% | 111% | 99.9% | 104% | 110% | 102%
COc1ccc(/C=C2\CCCC3=C2N=C2SC=NN2C3c2ccc(OC)c(OC)c2)cc1OC (stereo not given) | 34.2% | 14.4% | 40.1% | 68.6% | 30.2% | 67.9% | 30.8% | 38.1% | 9.24% (active) | 66%
CCOC(=O)C1=C(C(F)(F)F)NC(=O)NC1CN1C(=O)c2ccccc2C1=O (stereo not given) | 123% | 113% | 98.4% | 111% | 107% | 92% | 111% | 92.9% | 111% | 113%
CC1(c2ccc(Br)cc2)NC(=O)NC1=O (stereo not given) | 106% | 106% | 99.3% | 105% | 97.2% | 103% | 104% | 101% | 100% | 112%
Clc1ccc(I)c2ccccc12 | 96.4% | 111% | 96.5% | 110% | 96.3% | 102% | 109% | 111% | 59.4% | 114%
COc1ccc(Cn2cc3c(c2-c2ccccc2)CCc2cnoc2-3)cc1OC | 32% | 16.5% | -11.1% (active) | 50.3% | 36.8% | 26.5% | 10.5% | 48.7% | 43.3% | 58.6%
CC(C)OCC1CO1 (stereo not given) | 100% | 103% | 92.7% | 99.7% | 102% | 106% | 108% | 98.9% | 113% | 110%
CCCC(=O)NNc1[nH]c(-c2ccc(OC)cc2)cc1C(=O)OCC | 100% | 110% | 122% | 108% | 104% | 106% | 111% | 99.6% | 103% | 120%
Cc1c(C(N)=O)sc2c1c(=O)n(Cc1ccccc1)c1nnc(S(C)(=O)=O)n21 | 96.1% | 88.2% | 94.4% | 93.2% | 98.7% | 47.8% | 74.8% | 78.1% | 81.2% | 96.2%
CC(O)CN(CCO)CCN(CCO)CC(C)O (stereo not given) | 101% | 100% | 98.7% | 105% | 106% | 106% | 106% | 101% | 98% | 106%
Cc1nc2c(nnn2-c2ccccc2)c2nc(-c3ccccc3)oc(=O)c12 | 101% | 113% | 99.1% | 104% | 110% | 105% | 104% | 97.2% | 98.3% | 104%
COc1ccc(Cn2cc3c(c2-c2ccc(OC)cc2)CCc2cnoc2-3)cc1 | 14.2% | 7.18% (active) | 11.4% | 45.5% | 24% | 24.8% | 10.6% | 44% | 32.2% | 51.2%
O=C(/C=C\c1ccccc1Cl)c1ccccc1 | 89.9% | 92.3% | 86.7% | 94.9% | 79.3% | 93.8% | 92.2% | 89.7% | 82.1% | 110%
CC(=O)Nc1ccc(S(=O)(=O)Cl)cc1 | 110% | 106% | 94% | 110% | 95.6% | 99.8% | 98.3% | 97.9% | 94.8% | 117%
Cc1nnc(-c2cc3c(ccc4ccccc43)oc2=O)c2cn(-c3ccc(Cl)cc3)nc12 | 87.4% | 95.4% | 82.4% | 96.4% | 87.1% | 88.6% | 96% | 90.9% | 79.9% | 118%
COc1ccc2nc3cc(Cl)ccc3c(NCCCNC(C)=O)c2c1 | 23.6% | 27% | 68.9% | 43.4% | 32.3% | 39.6% | 23.5% | 42.6% | 15.9% | 38.8%
Cc1[nH]n(C(=S)Nc2nc3cc(Cl)c(F)cc3s2)c(=O)c1N=Nc1ccc(F)c(Cl)c1 | 101% | 112% | 86% | 89.7% | 95.9% | 98.1% | 93.1% | 92.8% | 99% | 106%
COc1ccc(Cn2cc3c(c2-c2ccc(O)cc2)CCc2cnoc2-3)cc1 | 21.3% | 19.9% | 19.1% | 47.1% | 27.6% | 27% | 19.2% | 44.5% | 35.4% | 54.3%
O=C(NCCO)C(F)(F)F | 96.9% | 104% | 101% | 94.6% | 97.1% | 103% | 115% | 102% | 103% | 111%
CC1(C)C(O)NC(Cl)=C(C#N)C1(C#N)C#N (stereo not given) | 153% | 101% | 98.4% | 105% | 110% | 114% | 114% | 131% | 109% | 108%
CCN(CCO)CCNc1ccc(C)c2sc3cc(OC)ccc3c(=O)c12 | 41.1% | 33.1% | 70.9% | 67.7% | 54% | 71.2% | 80.6% | 98.9% | 50.7% | 94.2%
